Measured values as given in PubChem BioAssay AID1619 (SRMLSC, 2009).
Screen size: about 220,000 compounds; about 830 (0.38%) were called active.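 The calls were made as follows: active = compound inhibiting the enzyme by more than half at any dose during confirmatory dose-response retesting; inconclusive = strong single-dose inhibitors picked by rank but not retested; inactive = the rest.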 Only a sample is shown. Entries with a potency or affinity are not part of this list.

The molecules below were run against Leucine aminopeptidase (Plasmodium falciparum (isolate 3D7)) (UniProt Q8IL11) (assay: P. falciparum M17LAP inhibitors, primary screen, biochemical, fluorogenic H-Leu-NHMec substrate, 1536-well (AID 1619;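 also: plate controls were full reaction with DMSO carrier for no effect and no enzyme background for full effect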)). Settings: recombinant M17LAP, H-Leu-NHMec fluorogenic kinetic assay; at 30 µM; stronger effect = higher value.
Sequence of Leucine aminopeptidase (Plasmodium falciparum (isolate 3D7)) (Q8IL11 whole entry, looked up): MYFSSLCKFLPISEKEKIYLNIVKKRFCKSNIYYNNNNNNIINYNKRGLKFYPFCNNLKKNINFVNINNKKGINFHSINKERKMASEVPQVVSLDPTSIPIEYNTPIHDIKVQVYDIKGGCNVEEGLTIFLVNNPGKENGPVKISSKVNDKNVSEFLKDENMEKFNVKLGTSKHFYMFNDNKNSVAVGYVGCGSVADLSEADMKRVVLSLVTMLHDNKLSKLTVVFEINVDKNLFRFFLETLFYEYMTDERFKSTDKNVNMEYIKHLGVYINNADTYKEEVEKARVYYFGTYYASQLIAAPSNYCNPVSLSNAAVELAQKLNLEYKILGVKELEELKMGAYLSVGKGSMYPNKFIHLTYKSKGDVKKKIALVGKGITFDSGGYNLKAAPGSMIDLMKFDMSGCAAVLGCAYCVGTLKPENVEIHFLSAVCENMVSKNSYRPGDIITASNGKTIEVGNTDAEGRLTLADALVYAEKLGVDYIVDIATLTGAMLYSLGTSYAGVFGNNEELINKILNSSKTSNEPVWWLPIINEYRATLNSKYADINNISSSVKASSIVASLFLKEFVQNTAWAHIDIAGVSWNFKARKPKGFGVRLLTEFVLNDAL

inhibition, inactive:
CC(=O)/C(=N\Nc1cccc(Cl)c1)Sc1nnc(-c2ccccc2)n1-c1ccccc1 -10.1%
CCC(Oc1ccccc1)C(=O)NC1C(=O)N2C1SC(C)(C)C2C(=O)O (stereo unspecified) 19.9%
Cn1c(=O)c2c(nc(N3CCCCC3)n2CCNC2=NCCC2)n(C)c1=O 11.7%
O=C(Nc1ccccc1)Nc1scc2c1c(=O)oc1ccccc12 -3.24%
COc1ccc(C(=O)N2CCc3cc(OC)c(OC)cc3C2c2cccc([N+](=O)[O-])c2)cc1OC (stereo unspecified) -0.93%
Cc1ccc(C2C(C#N)=C3N=C(N)c4ccccc4N3C3=C2C(=O)CCC3)cc1 (stereo unspecified) -9.17%
c1ccc2c(-c3nn[nH]n3)cccc2c1 -2.27%
Cn1c(-c2cccc3ccccc23)n[nH]c1=S -3.33%
O=C(Oc1ccc(Br)cc1C(=S)N1CCCC1)c1ccccc1F -3.73%
CN=C1SC(CC(=O)Nc2ccc(N3CCOCC3)cc2)C(=O)N1C (stereo unspecified) -4.74%
CSCCC(NC(=O)c1ccc(C)o1)C(=O)O (stereo unspecified) -6.5%
CSCCC(NC(=O)c1cc(C)oc1C)C(=O)O (stereo unspecified) 5.74%
COC(=O)c1cccc(NC(=O)c2onc3c2CCCC3)c1 10.6%
Cc1cc(C(F)(F)F)nn1CC(=O)NNC(=S)Nc1ccc(Cl)cc1 19.4%
Cc1cc(C(=O)N/N=C/C=C/c2cccc([N+](=O)[O-])c2)n[nH]1 26.9%
CC(C)=N/N=C(/c1ccc([N+](=O)[O-])cc1)C12CN3CN(CN(C3)C1)C2 5.26%
CCOC(=O)c1c(NC(=O)c2ccc(N3C(=O)C4C5C=CC(C5)C4C3=O)cc2)sc2c1CCCC2 (stereo unspecified) -6.59%
CCOC(=O)c1c(NC(=O)C2C3C=CC(C3)C2C(=O)O)sc2c1CC(C)(C)OC2 (stereo unspecified) 31.8%
CCOC(=O)c1c(NC(=O)C2C3C=CC(C3)C2C(=O)O)sc2c1CCCC2 (stereo unspecified) 42%
CCOC(=O)c1c(NC(=O)C2C3CCC(O3)C2C(=O)O)sc2c1CCC(CC)C2 (stereo unspecified) 7.12%
CCOC(=O)c1c(NC(=S)Nc2ccccc2)sc2c1CCCCC2 3.6%
CCOC(=O)c1c(NS(C)(=O)=O)sc2c1CCC(C)C2 (stereo unspecified) 8.14%
CCOC(=O)c1c(N2C(=O)C3C4C=CC(C4)C3C2=O)sc2c1CCC(C)C2 (stereo unspecified) 2.96%
CCOC(=O)c1c(N)sc2c1CCC(CC)C2 (stereo unspecified) -12.2%
Cc1ccc(-n2c(SCC(=O)Nc3cc(C)on3)nc3c([nH]c4ccccc43)c2=O)cc1 4.1%
Cc1cc(C)n(CC(=O)c2cccc([N+](=O)[O-])c2)n1 7.13%
CNC(=O)c1nc(C)c(C2(C)CC(c3cccc([N+](=O)[O-])c3)=NO2)s1 (stereo unspecified) 11.9%
Cn1c(=O)n(C/C=C/c2ccccc2)c(=O)c2c1nc1n2CCCN1c1ccc(F)cc1 -5.1%
O=C(C1=C[C@@H](c2ccc(Br)cc2)C[C@@H](OCCCCO)O1)N1CCN(Cc2ccccc2)CC1 -0.63%
Cc1nn(C)cc1S(=O)(=O)N1CCN(Cc2ccc(F)cc2Cl)CC1 3.03%
CN1CCC(=NNC(=O)CN(c2cccc(Br)c2)S(C)(=O)=O)CC1 12.4%
CCOc1ccc(C(=O)NCc2ccccc2)cc1Br 5.79%
CCOCCOC(=O)C1=C(C)N(C)C(=O)NC1c1cc(Cl)c(O)c(OC)c1 (stereo unspecified) 2.91%
NS(=O)(=O)c1ccc(NCC2COc3ccccc3O2)c([N+](=O)[O-])c1 (stereo unspecified) 0.14%
CCn1c(SCC(=O)c2ccc(NS(=O)(=O)c3ccccc3)cc2)nnc1-c1cccs1 37%
C=CCn1c(SCC(=O)O)nnc1-c1cccs1 0.97%
CCC(=O)Nc1ccc(C(=O)CSc2nnc(-c3ccccc3F)n2C2CC2)cc1 4.72%
Cc1ccccc1OCc1nc2ccccc2c(=O)n1N -9.96%
COc1ccc(OC)c(S(=O)(=O)Nc2ccc(O)c(Sc3ncn[nH]3)c2)c1 38.9%
CCOc1ccc(S(=O)(=O)Nc2ccc(O)c(Sc3ncn[nH]3)c2)cc1 71.4%
Nc1c([N+](=O)[O-])cnnc1-c1ccccc1 -9.73%
Cc1n[nH]c(C)c1CNCc1c(C(=O)N2CCCCCCC2)nc2ccc(Cl)cn12 -4.57%
COc1ccc(NC(=O)CSc2nnc(NC(C)=O)s2)c([N+](=O)[O-])c1 11.8%
CCOc1ccc(/C=C2\SC(=S)N(C(C(=O)O)c3ccccc3)C2=O)cc1OC (stereo unspecified) 30.6%
COc1cc(/C=C2\SC(=S)N(NS(=O)(=O)c3ccc(C)cc3)C2=O)cc(OC)c1OC 19.5%
CCOc1ccc(/C=C2\SC(=S)N(NS(=O)(=O)c3ccccc3)C2=O)cc1OC 43.7%
CCOc1ccc(/C=C2/SC(=S)N(C(C(=O)O)c3ccccc3)C2=O)cc1OCC (stereo unspecified) 21.4%
CCOc1ccc(/C=C2\SC(=S)N(NS(=O)(=O)c3ccc(C)cc3)C2=O)cc1OC 21.5%
COc1cc(/C=C2\SC(=S)N(NS(=O)(=O)c3ccccc3)C2=O)cc(OC)c1OC 27.3%
COc1cc(=O)n(C)c2c(O)cccc12 4.51%
Cc1nnc(NC(=O)CSc2nnc(Cc3ccccc3)n2Cc2ccccc2)s1 14.2%
CCN(Cc1ccccc1)S(=O)(=O)c1ccc2c(c1)NC(=O)CC(=O)N2 0.95%
CCCCC1=CC2=CC(=O)C(C)(OC(=O)CC)C(=O)C2=CN1CCc1c[nH]c2ccccc12 (stereo unspecified) -3.57%
CCCn1c(=O)c(C(=O)N/N=C/c2ccc(F)cc2)c(O)c2ccccc21 -4.04%
O=C(Cn1nc(-c2ccccc2)c2ccccc2c1=O)Nc1ccc2c(c1)nc1n2CCOC1 -12.9%
Nc1cc(=O)nc(SCC(=O)Nc2ccccc2)n1-c1ccccc1 22.1%
C=CCn1c(SCC(=O)Nc2ccccc2OC)nc(O)c(CC)c1=O 35.8%
Cn1ccnc1SCC(=O)Nc1cccc2ccccc12 16.9%
C=CCn1c(N)cc(=O)nc1SCC(=O)Nc1ccc(C)cc1 23.5%
Nc1cc(=O)nc(SCC(=O)Nc2cccc3ccccc23)n1CCc1ccccc1 43.5%
C=CCn1c(SCC(=O)Nc2cccc3ccccc23)nnc1-c1cnccn1 1.49%
Cn1c(=O)c2c(nc(SCC(=O)Nc3ccccc3)n2C)n(C)c1=O 0.43%
C=CCn1c(N)cc(=O)nc1SCC(=O)Nc1ccccc1 20%
COc1cc2c(cc1NC(=O)/C=C/c1ccc([N+](=O)[O-])cc1)oc1ccccc12 -1.67%
CC1=C/C(=N\NC(=O)c2ccc(O)cc2)CC1 12.2%
COc1ccccc1-c1nnc(SC(C(=O)c2c[nH]c3ccccc23)c2ccccc2)n1C (stereo unspecified) 6.65%
CCCC(=O)NNC(=O)CCC(=O)Nc1ccccc1Cl 6.3%
Cc1cc(-c2onc(C)c2C(=O)O)no1 -2.33%
CC(C)C1CC(CCN2CCCCC2)(c2ccccc2)CCO1 (stereo unspecified) -6.12%
CC(=O)N1CCc2cc(C(=O)CN3CCN(c4ccccn4)CC3)ccc21 8.66%
COc1ccc(Cl)cc1-c1nc(SCC(=O)NC(C)C(C)C)n[nH]1 (stereo unspecified) -5.32%
CCc1c(O)nc(SCc2ccccc2)n(C(C)CC)c1=O (stereo unspecified) 36.5%
CCc1c(O)nc(SCC(=O)Nc2ccccc2)n(-c2ccccc2)c1=O -0.62%
O=C(NCc1ccco1)C1CC(c2ccc(Cl)cc2)=NO1 (stereo unspecified) 2.33%
CC(C)(C)c1cc(C(=O)O)n(Cc2ccc(Cl)cc2Cl)n1 -0.53%
O=Nc1c(O)n(Cc2ccc(Cl)cc2Cl)c2ccccc12 -0.24%
O=C(COC(=O)C1(c2ccc(Cl)cc2)CCCC1)NCc1ccco1 -0.44%
Fc1ccc(/C=N/NC(=S)Nc2cccnc2)cc1F 8.17%
Oc1ccc(/C=N/NC(=S)Nc2cccnc2)cc1 33.2%
O=C(CSc1nnc(-c2ccc(Cl)cc2)n1Cc1ccco1)NCc1ccc2c(c1)OCO2 7.75%
O=C(N/N=C/c1cccs1)c1cccc2cc[nH]c12 8.58%
CCS(=O)(=O)C1=NN2C(=N)/C(=C\c3ccc(SCc4ccco4)o3)C(=O)N=C2S1 33.6%
C=CCOc1ccc(/C=C2\C(=N)N3N=C(S(=O)(=O)CC)SC3=NC2=O)cc1OC 1.58%
COc1ccc(/C=C/C(=O)NCC(=O)N2CCC(N(C)CCN3CCOCC3)CC2)cc1OC 0.93%
COC(=O)c1sc2nc(CN3CCN(c4ccc(OC)cc4)CC3)[nH]c(=O)c2c1C 0.73%
O=C(COC(=O)c1ccccc1NC(=O)C1CC1)c1ccc2c(c1)OCCO2 12.2%
CC(C)C(=O)Nc1ccccc1C(=O)OCC(=O)c1ccc2c(c1)OCCO2 0.77%
O=Cc1ccc(-c2cccc(C(=O)O)c2)o1 17%
O=C1c2ccccc2C(=O)N1CCCc1nc(-c2ccncc2)no1 -5.77%
CCOC(=O)N1CCN(C(=O)CCN2C(=O)COc3ccc(C)cc32)CC1 -3.49%
Cc1c(NC(=O)CSc2nc3ccccc3s2)c(=O)n(-c2ccccc2)n1C 14.2%
